PubChem BioAssay
Where “and” joins values, the source holds several entries; their conditions need not be identical. Equal values may be shown once. Results filed as inconclusive are left out. Calls of active or inactive are those of the source.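 Rule for the calls, unless noted: active = inhibition above 50%, about 3 SD of the validation set; inactive = the rest.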

Columns and labels:
[1] = yeast TOR pathway RPL19A-GFP modulators, primary screen, cell-based, S. cerevisiae, multiplex flow cytometry (AID 1862; in the data active = percent of DMSO control GFP below about 86%;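 note: lower values mimic rapamycin by blocking the RPL19A rise seen in DMSO cells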); conditions: S. cerevisiae RPL19A-GFP strain, flow cytometry fluorescence, 3 h; at 10 µM; stronger effect = lower value
[2] = modulators of MEP2-GFP levels in yeast, primary screen, S. cerevisiae, multiplex flow cytometry (AID 1867;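 active = GFP response, as percent of the DMSO control, above the screen-wide mean plus 3 SD, about 139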;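 note: median GFP channel fluorescence of barcode-gated MEP2-GFP cells measured by flow cytometry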); conditions: S. cerevisiae MEP2-GFP strain, 3 h, at 10 µM, stronger effect = higher value, 100% means same as DMSO wells
[3] = modulators of CIT2-GFP expression in yeast, primary screen, S. cerevisiae, GFP fusion, multiplex flow cytometry (AID 1870;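 active = percent response above a set limit, the screen-wide mean plus 3 SD, cut at about 130% in these data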;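 note: barcoded CIT2-GFP strain pooled with four other GFP strains with rapamycin as positive control; median GFP fluorescence per well over plate mean of DMSO wells so 100% = DMSO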); conditions: 3 h, at 10 µM, stronger effect = higher value
[4] = modulators of LAP4-GFP expression in yeast, primary screen, S. cerevisiae, multiplex flow cytometry (AID 1873;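 active = GFP signal, as percent of the solvent control, above the screen mean plus 3 SD, about 149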); conditions: 3 h, at 10 µM, stronger effect = higher value
[5] = modulators of AGP1-GFP expression in yeast TOR pathway, primary screen, cell-based, multiplex flow cytometry, S. cerevisiae (AID 1887;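 active = GFP signal above the screen-wide mean plus 3 SD, that is over about 124.5% of the solvent control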;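 note: AGP1-GFP fusion strain of S. cerevisiae within a five-strain barcoded multiplex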); conditions: 3 h, at 10 µM, stronger effect = higher value
[6] = inhibitors of CD8+ T cell-vesicle binding, pilot screen, LFA-1/ICAM-1 modulator project, MLPCN validation set, flow cytometry (AID 2523;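 active = response below a set limit, under 55% cells CD8-positive and vesicle-bound, and CD8 cells' 90th-percentile brightness under 279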;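 for vesicle binding response: mean PE anti-B7-1 fluorescence of CD8+ cells relative to row control; 100% = QL9-loaded vesicles with DMSO vehicle in the same plate row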); conditions: 2C mouse CD8+ T cells, at 7 µM, stronger effect = lower value; double positive events: measured here: CD8+/vesicle+ event percentage
[7] = target: Integrin beta-1 (Homo sapiens) + Integrin alpha-4 (Homo sapiens) (UniProt P13612+P05556); assay: inhibition of HUTS-21 binding to VLA-4, pilot screen, VLA-4 allosteric modulator project, U937 cells, HUTS-21 mAb, flow cytometry, validation set (AID 2674); conditions: HUTS-21 LIBS mAb binding, at 6.7 µM, stronger effect = higher value, binding induced by LDV ligand;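 note: antibody binding induced by the VLA-4 ligand LDV present at three times its Kd; 0% = LDV ligand with antibody and no compound and 100% = antibody without LDV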
[8] = superoxide lowering in aged yeast cells, pilot screen, validation compound set (AID 2706;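 active = superoxide response below 65% of plate, a cut near 3 SD across the whole screen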;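 note: yeast exposed to compound for one week at 30 degrees C before staining; 100% = mean of all compound wells on the same plate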); conditions: S. cerevisiae aging, superoxide DHE fluorescence; at 10 µM; stronger effect = lower value
[9] = target: Beta-adrenergic receptor kinase 1 (Homo sapiens) (UniProt P25098); assay: GRK2 binders displacing RNA aptamer, biochemical, validation, human GRK2, bead flow cytometry (AID 488806;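 active = aptamer binding inhibition above 30%, about 3 SD of noise from non-fluorescent compounds; inactive = inhibition at or below 30%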); conditions: bead-bound GRK2, FAM-aptamer displacement, at 10 µM, stronger effect = higher value
[10] = target: Beta-2 adrenergic receptor (Homo sapiens) (UniProt P07550); assay: beta2AR agonists driving receptor internalization, pilot screen, cell-based, FAP fluorogen, flow cytometry, validation set (AID 504459;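 active = percent response above 42, roughly 3 SD of non-fluorescent test compounds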;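 note: agonist-driven loss of surface beta2AR via internalization measured by FAP dye flow cytometry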); conditions: Am2.2-beta2AR cells, FAP surface receptor flow cytometry; at 10 µM; stronger effect = higher value
[11] = target: AP-2 complex subunit beta (Homo sapiens) (UniProt P63010); assay: inhibitors of arrestin peptide binding to AP2, pilot screen, biochemical, validation set, GST-AP2 beads, flow cytometry (AID 504541;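 active = inhibition above 54%, about 3 SD of non-fluorescent compounds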;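 note: AP2 carries R879A mutation and is captured from E. coli lysate; bead-bound FITC arrestin peptide fluorescence measuring arrestin peptide binding to AP2; 0% = DMSO wells and 100% = excess unlabeled arrestin peptide control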); conditions: FITC arrestin peptide, at 10 µM, stronger effect = higher value, AP2 beta2 appendage fragment, R879A mutant
[12] = yeast V-ATPase proton transport modulators, S. cerevisiae, pHLuorin, HTS validation (AID 504600; in the data active = response above about 15%;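 note: plate controls were DMSO for no effect and reference compound for full effect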); conditions: S. cerevisiae pHLuorin cytosolic pH, at 10 µM, stronger effect = higher value
[13] = tested on: anti-desmoglein-3 scFv antibody binding to human DSG3; assay: inhibitors of anti-DSG3 scFv binding to DSG3, pilot screen, biochemical, validation compound set, bead-based, flow cytometry (AID 588368;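 active = binding below the plate cutoff, the plate median minus 3 SD, with a reading above zero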;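 note: signal is the median channel fluorescence of bead-bound GFP antibody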); conditions: Protein G beads, DSG3-Fc, scFv-GFP binding, at 10 µM, stronger effect = lower value
[14] = inhibitors of fungal efflux pumps CDR1, CDR2, MDR1, pilot screen, validation compound set, multiplex, phenotypic (AID 588506;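 active = efflux inhibition above 0.42, the validation set average plus 4 SD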;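 note: Nile Red retained in cells so higher fluorescence means more efflux inhibition; 0 = negative control wells and 1 = enniatin B 25 µM full block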); conditions: S. cerevisiae pump-expressing triplex, Nile Red efflux flow cytometry; at 10 µM; stronger effect = higher value; the pumps come from Candida albicans
[15] = target: ATP-binding cassette sub-family B member 6 (Homo sapiens) (UniProt Q9NP58); assay: ABCB6 transporter inhibitors, pilot screen, K562-ABCB6 cells, flow cytometry, validation set (AID 588550;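 active = inhibition above the screen-wide mean plus 3 SD, about 51%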;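 note: 0% = DMSO wells and 100% = benzethonium chloride 70 µM positive control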); conditions: K562-ABCB6 porphyrin accumulation, 1 h, at 10 µM, stronger effect = higher value
[16] = promoters of myeloid differentiation in arrested cells, primary screen, cell-based, GFP/MAC1 double positive, flow cytometry, validation set (AID 588685;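 active = differentiation response of at least 50%, scaled between solvent and reference control, from cells with both markers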;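 note: compound exposure lasts four days before antibody staining and flow analysis; 0% = DMSO wells and 100% = 5 µM fulvestrant positive control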); conditions: ER-HoxA9 marrow cells, stronger effect = higher value, normalized: vehicle 0, fulvestrant 100

AP-2 complex subunit beta (Homo sapiens), sequence (P63010 whole entry, looked up, the tested form may be a part, one chain of several): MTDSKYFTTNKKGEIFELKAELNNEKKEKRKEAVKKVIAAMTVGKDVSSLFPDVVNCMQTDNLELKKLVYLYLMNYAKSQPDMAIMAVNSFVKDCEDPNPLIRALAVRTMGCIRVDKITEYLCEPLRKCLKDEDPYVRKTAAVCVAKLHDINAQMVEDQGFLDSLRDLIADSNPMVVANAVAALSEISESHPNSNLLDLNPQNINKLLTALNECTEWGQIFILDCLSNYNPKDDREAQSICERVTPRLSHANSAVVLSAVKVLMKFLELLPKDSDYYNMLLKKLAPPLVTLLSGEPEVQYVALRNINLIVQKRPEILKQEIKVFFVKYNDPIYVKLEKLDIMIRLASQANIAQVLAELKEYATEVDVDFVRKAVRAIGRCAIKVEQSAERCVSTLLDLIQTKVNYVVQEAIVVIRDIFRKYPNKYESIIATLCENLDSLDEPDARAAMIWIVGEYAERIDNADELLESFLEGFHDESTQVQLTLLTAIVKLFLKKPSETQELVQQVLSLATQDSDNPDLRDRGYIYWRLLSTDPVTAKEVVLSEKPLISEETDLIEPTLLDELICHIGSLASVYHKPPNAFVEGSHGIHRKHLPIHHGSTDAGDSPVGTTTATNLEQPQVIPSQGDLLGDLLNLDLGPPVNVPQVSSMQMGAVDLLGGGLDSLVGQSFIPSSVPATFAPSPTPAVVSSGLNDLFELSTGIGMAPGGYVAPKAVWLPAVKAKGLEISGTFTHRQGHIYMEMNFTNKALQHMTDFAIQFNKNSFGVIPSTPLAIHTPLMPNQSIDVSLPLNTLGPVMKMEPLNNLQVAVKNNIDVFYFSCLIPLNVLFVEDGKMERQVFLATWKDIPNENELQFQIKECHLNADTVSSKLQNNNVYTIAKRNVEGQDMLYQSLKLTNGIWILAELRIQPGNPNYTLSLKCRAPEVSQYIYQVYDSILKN
ATP-binding cassette sub-family B member 6 (Homo sapiens), sequence (Q9NP58 whole entry, looked up): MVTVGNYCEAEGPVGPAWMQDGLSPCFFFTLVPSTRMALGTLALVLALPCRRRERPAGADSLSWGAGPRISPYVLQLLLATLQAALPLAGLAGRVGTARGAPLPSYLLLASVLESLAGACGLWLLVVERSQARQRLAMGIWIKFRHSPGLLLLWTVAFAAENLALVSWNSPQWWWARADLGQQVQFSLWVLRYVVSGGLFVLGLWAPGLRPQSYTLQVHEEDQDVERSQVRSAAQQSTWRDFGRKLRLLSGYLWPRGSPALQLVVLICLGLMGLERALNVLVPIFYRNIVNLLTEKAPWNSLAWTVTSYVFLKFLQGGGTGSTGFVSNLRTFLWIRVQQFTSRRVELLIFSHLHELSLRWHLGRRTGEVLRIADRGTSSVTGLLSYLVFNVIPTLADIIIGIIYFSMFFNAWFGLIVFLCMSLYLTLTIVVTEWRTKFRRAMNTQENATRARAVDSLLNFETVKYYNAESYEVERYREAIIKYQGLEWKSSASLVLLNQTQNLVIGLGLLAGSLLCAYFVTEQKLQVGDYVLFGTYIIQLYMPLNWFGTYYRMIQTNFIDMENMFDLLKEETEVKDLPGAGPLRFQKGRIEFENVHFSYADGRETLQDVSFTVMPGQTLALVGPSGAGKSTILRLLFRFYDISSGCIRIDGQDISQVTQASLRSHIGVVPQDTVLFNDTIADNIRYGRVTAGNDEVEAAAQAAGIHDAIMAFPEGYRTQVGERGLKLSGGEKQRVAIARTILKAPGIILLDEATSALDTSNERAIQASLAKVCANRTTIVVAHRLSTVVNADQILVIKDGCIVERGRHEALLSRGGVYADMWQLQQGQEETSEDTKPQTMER
Integrin beta-1 (Homo sapiens) + Integrin alpha-4 (Homo sapiens), sequence (P05556 whole entry, looked up): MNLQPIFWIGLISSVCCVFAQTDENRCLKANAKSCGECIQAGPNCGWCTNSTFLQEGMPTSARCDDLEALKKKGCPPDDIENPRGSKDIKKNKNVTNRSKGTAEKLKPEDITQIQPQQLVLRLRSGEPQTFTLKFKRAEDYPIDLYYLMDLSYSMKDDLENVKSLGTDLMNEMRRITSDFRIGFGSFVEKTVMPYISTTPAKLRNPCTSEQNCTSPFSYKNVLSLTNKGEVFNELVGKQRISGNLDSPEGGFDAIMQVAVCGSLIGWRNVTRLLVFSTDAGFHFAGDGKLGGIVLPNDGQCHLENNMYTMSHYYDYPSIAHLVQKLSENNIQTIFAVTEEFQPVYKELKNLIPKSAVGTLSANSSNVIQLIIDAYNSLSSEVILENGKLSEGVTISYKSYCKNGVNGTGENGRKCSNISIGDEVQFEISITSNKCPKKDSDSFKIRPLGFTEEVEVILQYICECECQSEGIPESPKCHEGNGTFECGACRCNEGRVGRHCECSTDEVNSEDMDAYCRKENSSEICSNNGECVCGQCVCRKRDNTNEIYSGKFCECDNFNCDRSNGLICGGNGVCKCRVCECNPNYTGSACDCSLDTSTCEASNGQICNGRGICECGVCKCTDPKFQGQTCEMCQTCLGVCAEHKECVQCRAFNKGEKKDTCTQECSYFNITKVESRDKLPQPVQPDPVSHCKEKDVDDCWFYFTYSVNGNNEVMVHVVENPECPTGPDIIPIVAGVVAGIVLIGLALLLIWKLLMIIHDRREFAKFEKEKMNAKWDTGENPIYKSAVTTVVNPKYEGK
Integrin beta-1 (Homo sapiens) + Integrin alpha-4 (Homo sapiens), sequence (P13612 whole entry, looked up): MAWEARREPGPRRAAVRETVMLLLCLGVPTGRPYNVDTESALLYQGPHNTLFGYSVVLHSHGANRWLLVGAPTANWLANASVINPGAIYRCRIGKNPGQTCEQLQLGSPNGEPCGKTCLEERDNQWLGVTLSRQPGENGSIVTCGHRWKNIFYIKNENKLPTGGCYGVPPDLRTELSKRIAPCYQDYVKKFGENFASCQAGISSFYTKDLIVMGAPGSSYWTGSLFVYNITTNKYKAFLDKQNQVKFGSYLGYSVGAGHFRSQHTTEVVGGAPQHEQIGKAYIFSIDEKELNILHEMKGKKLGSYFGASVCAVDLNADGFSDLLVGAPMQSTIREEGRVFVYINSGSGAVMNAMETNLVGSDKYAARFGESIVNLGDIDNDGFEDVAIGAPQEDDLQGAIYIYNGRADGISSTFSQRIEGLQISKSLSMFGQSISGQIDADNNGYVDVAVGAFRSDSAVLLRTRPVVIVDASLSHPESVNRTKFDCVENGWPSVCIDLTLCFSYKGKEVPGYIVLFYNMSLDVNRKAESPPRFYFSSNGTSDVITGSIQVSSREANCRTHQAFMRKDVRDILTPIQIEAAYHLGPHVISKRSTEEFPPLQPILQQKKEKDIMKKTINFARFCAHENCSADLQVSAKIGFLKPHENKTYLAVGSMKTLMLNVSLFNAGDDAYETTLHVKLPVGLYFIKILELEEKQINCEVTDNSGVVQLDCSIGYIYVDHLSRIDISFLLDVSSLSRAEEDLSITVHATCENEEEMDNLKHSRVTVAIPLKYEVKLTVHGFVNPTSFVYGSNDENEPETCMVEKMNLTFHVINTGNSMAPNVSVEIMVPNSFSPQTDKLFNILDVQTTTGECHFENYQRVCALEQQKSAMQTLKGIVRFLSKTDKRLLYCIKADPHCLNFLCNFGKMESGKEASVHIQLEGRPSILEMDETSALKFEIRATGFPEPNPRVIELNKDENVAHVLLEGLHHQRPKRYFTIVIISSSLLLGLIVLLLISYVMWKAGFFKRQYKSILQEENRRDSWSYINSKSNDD
Beta-2 adrenergic receptor (Homo sapiens), sequence (P07550 whole entry, looked up): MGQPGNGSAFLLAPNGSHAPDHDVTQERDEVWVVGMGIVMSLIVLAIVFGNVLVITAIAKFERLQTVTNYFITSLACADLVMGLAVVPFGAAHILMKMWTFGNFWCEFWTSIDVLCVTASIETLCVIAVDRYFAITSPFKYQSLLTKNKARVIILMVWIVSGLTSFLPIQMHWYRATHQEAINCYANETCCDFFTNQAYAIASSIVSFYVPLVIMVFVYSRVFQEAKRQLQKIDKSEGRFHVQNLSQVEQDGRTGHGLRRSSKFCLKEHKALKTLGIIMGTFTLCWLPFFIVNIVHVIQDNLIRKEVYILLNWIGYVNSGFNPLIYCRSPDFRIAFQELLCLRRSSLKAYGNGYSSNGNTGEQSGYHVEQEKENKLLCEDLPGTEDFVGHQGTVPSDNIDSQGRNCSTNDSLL
Beta-adrenergic receptor kinase 1 (Homo sapiens), sequence (P25098 whole entry, looked up): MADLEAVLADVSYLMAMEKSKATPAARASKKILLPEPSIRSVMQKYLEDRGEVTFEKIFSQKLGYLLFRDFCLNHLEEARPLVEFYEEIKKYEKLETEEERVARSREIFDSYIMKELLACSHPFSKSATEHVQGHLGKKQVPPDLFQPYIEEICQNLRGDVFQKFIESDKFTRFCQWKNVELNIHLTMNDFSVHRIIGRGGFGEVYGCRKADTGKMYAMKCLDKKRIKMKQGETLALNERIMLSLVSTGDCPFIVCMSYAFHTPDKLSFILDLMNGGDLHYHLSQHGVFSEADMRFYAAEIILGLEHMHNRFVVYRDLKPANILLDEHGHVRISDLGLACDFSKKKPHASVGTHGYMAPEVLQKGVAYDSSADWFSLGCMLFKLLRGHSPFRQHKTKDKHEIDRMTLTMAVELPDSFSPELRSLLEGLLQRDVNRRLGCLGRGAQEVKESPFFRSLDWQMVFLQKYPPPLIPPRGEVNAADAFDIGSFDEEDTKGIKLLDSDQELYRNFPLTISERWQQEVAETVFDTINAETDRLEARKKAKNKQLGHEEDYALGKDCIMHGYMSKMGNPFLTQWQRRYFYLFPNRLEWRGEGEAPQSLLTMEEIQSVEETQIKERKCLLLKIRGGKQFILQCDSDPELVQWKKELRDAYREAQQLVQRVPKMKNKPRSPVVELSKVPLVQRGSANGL

COc1ccc(OC)c(C(=O)c2coc3ccc(O)cc23)c1
inactive: percent of DMSO control GFP [1] 98.7% | GFP response vs DMSO [2] 109% | percent response of DMSO control [3] 94.4% | GFP response vs DMSO [4] 146% | GFP response, % of DMSO [5] 109% | vesicle binding response [6] 192% | inhibition [7] -2.82% | superoxide response (% of plate) [8] 88.2% | aptamer binding inhibition [9] 2% | response [10] -29.6% | inhibition [11] -14.6% | response [12] 4.67% | binding (% of control) [13] 103% | efflux inhibition (fraction of control) [14] -0.04 | inhibition [15] 0% | differentiation response [16] 0.92%
63.7%: double positive events [6]

Cc1cccc(NC(=O)c2cc3ccccc3o2)c1
69.2%: double positive events [6]
inactive: percent of DMSO control GFP [1] 94.6% | GFP response vs DMSO [2] 115% | percent response of DMSO control [3] 112% | GFP response vs DMSO [4] 90.8% | GFP response, % of DMSO [5] 86.3% | vesicle binding response [6] 162% | inhibition [7] 5.49% | superoxide response (% of plate) [8] 90.5% | aptamer binding inhibition [9] 2% | response [10] -1.7% | inhibition [11] 1.31% | response [12] -0.5% | binding (% of control) [13] 102% | efflux inhibition (fraction of control) [14] -0.24 | inhibition [15] 17% | differentiation response [16] 3.28%

COc1cccc2cc(-c3ccccc3)c(=O)oc12
inactive: percent of DMSO control GFP [1] 105% | GFP response vs DMSO [2] 106% | percent response of DMSO control [3] 101% | GFP response vs DMSO [4] 140% | GFP response, % of DMSO [5] 106% | vesicle binding response [6] 134% | inhibition [7] -1.97% | superoxide response (% of plate) [8] 88.6% | aptamer binding inhibition [9] 3% | response [10] -27.6% | inhibition [11] 10.1% | binding (% of control) [13] 102% | efflux inhibition (fraction of control) [14] 0.29 | inhibition [15] 2% | differentiation response [16] -1.05%
active: response [12] 34.3%
61.4%: double positive events [6]

COc1ccc2[nH]c(CN3CCN(CC(C)C)C(CCO)C3)c(C)c2c1 (stereo not drawn)
61.7%: double positive events [6]
inactive: percent of DMSO control GFP [1] 98.8% | GFP response vs DMSO [2] 105% | percent response of DMSO control [3] 94.8% | GFP response vs DMSO [4] 105% | GFP response, % of DMSO [5] 98% | vesicle binding response [6] 231% | inhibition [7] -3.16% | superoxide response (% of plate) [8] 95.8% | aptamer binding inhibition [9] 3% | response [10] -3.42% | inhibition [11] -1.65% | response [12] 2.28% | binding (% of control) [13] 97.4% | efflux inhibition (fraction of control) [14] -0.06 | inhibition [15] 6% | differentiation response [16] -4%

Nc1ccc(C(=O)O)c(O)c1
inactive: percent of DMSO control GFP [1] 102% | GFP response vs DMSO [2] 106% and 107% | percent response of DMSO control [3] 99.7% and 96.7% | GFP response vs DMSO [4] 100% and 111% | GFP response, % of DMSO [5] 104% and 106% | vesicle binding response [6] 199% and 232% | inhibition [7] -2.43% and 6.4% | superoxide response (% of plate) [8] 95.4% and 103% | aptamer binding inhibition [9] 5% and 4% | response [10] -5.54% and 8.67% | inhibition [11] -7.61% and 3.32% | response [12] -2.48% and -0.83% | binding (% of control) [13] 103% and 100% | efflux inhibition (fraction of control) [14] 0.28 and -0.03 | inhibition [15] 3% and 8% | differentiation response [16] -7.5% and -31.2%
61.7% and 60.8%: double positive events [6]

C/C(=N\NC(=O)C1(C)CC1(Br)Br)c1ccc([N+](=O)[O-])cc1 (stereo not drawn)
65.3%: double positive events [6]
inactive: percent of DMSO control GFP [1] 105% | GFP response vs DMSO [2] 99.3% | percent response of DMSO control [3] 105% | GFP response vs DMSO [4] 85.5% | GFP response, % of DMSO [5] 104% | vesicle binding response [6] 390% | inhibition [7] -0.45% | superoxide response (% of plate) [8] 83.6% | aptamer binding inhibition [9] 6% | response [10] -9.52% | inhibition [11] -5.83% | binding (% of control) [13] 98.5% | efflux inhibition (fraction of control) [14] -0.17 | inhibition [15] 1% | differentiation response [16] 13.9%
active: response [12] 26.1%

COc1ccc2c(c1)C=CC1(O2)N(CCO)c2ccccc2C1(C)C (stereo not drawn)
inactive: percent of DMSO control GFP [1] 98.2% | GFP response vs DMSO [2] 111% | percent response of DMSO control [3] 104% | GFP response vs DMSO [4] 124% | GFP response, % of DMSO [5] 117% | vesicle binding response [6] 212% | inhibition [7] -55.6% | superoxide response (% of plate) [8] 108% | aptamer binding inhibition [9] 6% | inhibition [11] 13.6% | response [12] 7.05% | binding (% of control) [13] 99.2% | efflux inhibition (fraction of control) [14] 0.04 | inhibition [15] -25% | differentiation response [16] -1.05%
62.1%: double positive events [6]
active: response [10] 43.9%

c1ccc(CN(CC2=NCCN2)c2ccccc2)cc1
inactive: percent of DMSO control GFP [1] 87.8% | GFP response vs DMSO [2] 138% | percent response of DMSO control [3] 101% | GFP response vs DMSO [4] 78.7% | GFP response, % of DMSO [5] 84.3% | vesicle binding response [6] 273% and 176% | inhibition [7] -56.6% and -2.27% | superoxide response (% of plate) [8] 93.5% and 98.7% | aptamer binding inhibition [9] 1% and 2% | response [10] 7.43% and -2.34% | inhibition [11] 0.2% and -12.4% | response [12] -4.75% and 1.48% | binding (% of control) [13] 111% and 102% | efflux inhibition (fraction of control) [14] -0.35 and -0.31 | inhibition [15] -5% and 12% | differentiation response [16] 15.6% and -8.19%
64.5% and 68.1%: double positive events [6]

COc1cc(C2Nc3ccccc3C(=O)N2c2ccccc2)ccc1O (stereo not drawn)
active: response [12] 61.2%
inactive: percent of DMSO control GFP [1] 109% | GFP response vs DMSO [2] 108% | percent response of DMSO control [3] 116% | GFP response vs DMSO [4] 93.3% | GFP response, % of DMSO [5] 103% | vesicle binding response [6] 256% | inhibition [7] 3.7% | superoxide response (% of plate) [8] 90% | aptamer binding inhibition [9] 0% | response [10] -10.2% | inhibition [11] -6.11% | binding (% of control) [13] 99.7% | efflux inhibition (fraction of control) [14] 0.18 | inhibition [15] 3% | differentiation response [16] 9.04%
62.9%: double positive events [6]
